Reference: the supplement of paper PMC6555819

Key:
Experiment in all cases: PBM binding z-score (relative to random genomic background probes); higher = stronger binding; sequences stand for … in GC…GCGATTGACAGCGTAGAATGAAGG
[1] = tested on: FXR:RXRa (NR concentration 270 nM, RXRa partner concentration 90 nM)
Outline: (§1)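 Random background probes are the reference for binding z-scores. These scores derive from regression-normalized fluorescence on custom Agilent 4×180K protein-binding microarrays incubated 1 h with ligand-free nuclear receptor dimers. Binding was detected with antibodies against each partner (one per run).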

[2] = tested on: LXRa:RXRa (NR concentration 270 nM, RXRa partner concentration 90 nM)
Outline: as §1

[3] = tested on: LXRa homodimer (NR concentration 270 nM)
Outline: as §1

[4] = tested on: LXRb:RXRa (NR concentration 270 nM, RXRa partner concentration 90 nM)
Outline: as §1

[5] = tested on: LXRb homodimer (NR concentration 270 nM)
Outline: as §1

[6] = tested on: PPARa:RXRa (NR concentration 270 nM, RXRa partner concentration 90 nM)
Outline: as §1

[7] = tested on: PPARg:RXRa (NR concentration 180 nM, RXRa partner concentration 90 nM)
Outline: as §1

[8] = tested on: PPARg:RXRa 270nM:90nM, anti-RXR (NR concentration 270 nM, RXRa partner concentration 90 nM)
Outline: as §1

[9] = tested on: PPARg:RXRa 30nM:10nM, anti-RXR (NR concentration 30 nM, RXRa partner concentration 10 nM)
Outline: as §1

[10] = tested on: PPARg:RXRa 90nM:30nM, anti-RXR (NR concentration 90 nM, RXRa partner concentration 30 nM)
Outline: as §1

[11] = tested on: PPARg:RXRa DBDmut IVT, anti-RXR (DBD mutation: RXRa K156A/R161A, NR concentration 270 nM, RXRa partner concentration 90 nM)
Outline: as §1

[12] = tested on: PPARg:RXRa IVT, anti-PPARg (NR concentration 270 nM, RXRa partner concentration 90 nM)
Outline: as §1

[13] = tested on: PPARg DBDmut:RXRa IVT, anti-PPARg (DBD mutation: PPARg1 K132A/R137A, NR concentration 270 nM, RXRa partner concentration 90 nM)
Outline: as §1

[14] = tested on: PPARg DBDmut IVT, anti-PPARg (DBD mutation: PPARg1 K132A/R137A, NR concentration 270 nM)
Outline: as §1

[15] = tested on: PPARg homodimer (NR concentration 180 nM)
Outline: as §1

[16] = tested on: PXR:RXRa (NR concentration 270 nM, RXRa partner concentration 90 nM)
Outline: as §1

[17] = tested on: PXR homodimer (NR concentration 270 nM)
Outline: as §1

[18] = tested on: RARa:RXR (NR concentration 270 nM, RXRa partner concentration 90 nM)
Outline: as §1

[19] = tested on: RARa homodimer (NR concentration 270 nM)
Outline: as §1

[20] = tested on: RARb:RXRa (NR concentration 270 nM, RXRa partner concentration 90 nM)
Outline: as §1

GTACCAAGGTGAATTGGTCGTTGATGAGTAGGCG
PBM binding z-score [1]: 0.321
PBM binding z-score [2]: 0.0311
PBM binding z-score [3]: -0.495
PBM binding z-score [4]: -0.18
PBM binding z-score [5]: -0.792
PBM binding z-score [6]: 0.557
PBM binding z-score [7]: 0.383
PBM binding z-score [8]: 0.173
PBM binding z-score [9]: -0.286
PBM binding z-score [10]: -0.112
PBM binding z-score [11]: 1.6
PBM binding z-score [12]: 1.85
PBM binding z-score [13]: 0.108
PBM binding z-score [14]: 0.076
PBM binding z-score [15]: -0.163
PBM binding z-score [16]: -0.436
PBM binding z-score [17]: -0.573
PBM binding z-score [18]: -0.15
PBM binding z-score [19]: -0.635
PBM binding z-score [20]: 1.17

TCATATAGCTAAATGCTAGGTGAAAGTCCGATCT
PBM binding z-score [1]: 0.567
PBM binding z-score [2]: 0.2
PBM binding z-score [3]: -0.0142
PBM binding z-score [4]: 0.288
PBM binding z-score [5]: -0.55
PBM binding z-score [6]: 0.6
PBM binding z-score [7]: 0.313
PBM binding z-score [8]: 1.67
PBM binding z-score [9]: 2.82
PBM binding z-score [10]: 2.07
PBM binding z-score [11]: 1.45
PBM binding z-score [12]: 0.452
PBM binding z-score [13]: 0.679
PBM binding z-score [14]: 0.932
PBM binding z-score [15]: 0.101
PBM binding z-score [16]: 0.31
PBM binding z-score [17]: -0.278
PBM binding z-score [18]: 0.514
PBM binding z-score [19]: -0.0788
PBM binding z-score [20]: 0.00512

TGAACGAGGTTATAAGATCAGGGAACGTTGCAAA
PBM binding z-score [1]: 1.41
PBM binding z-score [2]: 1.2
PBM binding z-score [3]: -0.217
PBM binding z-score [4]: 1.08
PBM binding z-score [5]: -0.589
PBM binding z-score [6]: 2.56
PBM binding z-score [7]: 1.16
PBM binding z-score [8]: 1.5
PBM binding z-score [9]: 0.646
PBM binding z-score [10]: 1.06
PBM binding z-score [11]: 0.0481
PBM binding z-score [12]: 1.09
PBM binding z-score [13]: 0.721
PBM binding z-score [14]: 0.611
PBM binding z-score [15]: 0.735
PBM binding z-score [16]: 0.661
PBM binding z-score [17]: -0.0458
PBM binding z-score [18]: 1.31
PBM binding z-score [19]: -0.0844
PBM binding z-score [20]: 1.18

CATACAGGGTCAGCTAGACCAGAGTAGGGACGGC
PBM binding z-score [1]: 4.47
PBM binding z-score [2]: 2.92
PBM binding z-score [3]: -0.0625
PBM binding z-score [4]: 2.14
PBM binding z-score [5]: 0.336
PBM binding z-score [6]: 4.07
PBM binding z-score [7]: 3.27
PBM binding z-score [8]: 3.06
PBM binding z-score [9]: 0.824
PBM binding z-score [10]: 1.87
PBM binding z-score [11]: 1.02
PBM binding z-score [12]: 2.59
PBM binding z-score [13]: 1.26
PBM binding z-score [14]: 0.0987
PBM binding z-score [15]: 1.43
PBM binding z-score [16]: 2.03
PBM binding z-score [17]: -0.458
PBM binding z-score [18]: 3.16
PBM binding z-score [19]: 0.685
PBM binding z-score [20]: 4.07

CCTATTAGTTGACCATAAGGGTAACCGAAGCTCG
PBM binding z-score [1]: 0.709
PBM binding z-score [2]: 0.386
PBM binding z-score [3]: 0.682
PBM binding z-score [4]: 0.604
PBM binding z-score [5]: 0.958
PBM binding z-score [6]: 0.678
PBM binding z-score [7]: 0.317
PBM binding z-score [8]: 0.671
PBM binding z-score [9]: 0.348
PBM binding z-score [10]: 0.358
PBM binding z-score [11]: 0.609
PBM binding z-score [12]: 0.727
PBM binding z-score [13]: 0.109
PBM binding z-score [14]: 1.15
PBM binding z-score [15]: 1.86
PBM binding z-score [16]: 0.536
PBM binding z-score [17]: 1.04
PBM binding z-score [18]: 0.834
PBM binding z-score [19]: 2.48
PBM binding z-score [20]: 1.06

ATCTCTAGGTAAAGATAGTTCAGTGGATGCAAAT
PBM binding z-score [1]: 0.0236
PBM binding z-score [2]: 4.13
PBM binding z-score [3]: 0.642
PBM binding z-score [4]: 0.57
PBM binding z-score [5]: 0.439
PBM binding z-score [6]: 0.29
PBM binding z-score [7]: 0.474
PBM binding z-score [8]: 0.242
PBM binding z-score [9]: 0.139
PBM binding z-score [10]: 0.257
PBM binding z-score [11]: 1.85
PBM binding z-score [12]: 1.54
PBM binding z-score [13]: 0.905
PBM binding z-score [14]: 0.158
PBM binding z-score [15]: 0.189
PBM binding z-score [16]: 0.971
PBM binding z-score [17]: 0.373
PBM binding z-score [18]: 0.0212
PBM binding z-score [19]: 1.18
PBM binding z-score [20]: 0.718

TATACAGTGTCAAAGGCCAGAGTACGAATGTCGA
PBM binding z-score [1]: 0.666
PBM binding z-score [2]: 0.861
PBM binding z-score [3]: 0.197
PBM binding z-score [4]: 0.608
PBM binding z-score [5]: 0.893
PBM binding z-score [6]: 2.18
PBM binding z-score [7]: 3.95
PBM binding z-score [8]: 4.17
PBM binding z-score [9]: 2.41
PBM binding z-score [10]: 3.86
PBM binding z-score [11]: 0.051
PBM binding z-score [12]: 2.04
PBM binding z-score [13]: 0.51
PBM binding z-score [14]: 1.14
PBM binding z-score [15]: 0.46
PBM binding z-score [16]: 0.552
PBM binding z-score [17]: 0.236
PBM binding z-score [18]: 1.33
PBM binding z-score [19]: 0.548
PBM binding z-score [20]: 1.88
